This note sets out measurements from PubChem BioAssay (Tox21).

Records with an inconclusive call do not appear. Entries that show only a call come without a potency. The source made the active and inactive calls. Unless noted, calls follow the shape of the dose curve; as a rule, active = well fitted curve in the direction sought with a large enough effect in the repeat runs; inconclusive = weak or mixed curves; inactive = no such curve, though single readings can be large; an effect the other way counts as inactive or inconclusive. Positions of bridges follow the written chain, without caps; N, C: chain ends. Non-standard residues stand in square brackets, D forms with d. Residues, ends and D or L forms follow the SMILES beside them. *: point of attachment. X2 = CC[C@H](C)CCCCC(=O)*; Dab = NCC[C@H](N)C(=O)O

Androgen receptor (Homo sapiens), sequence (P10275 whole entry, looked up): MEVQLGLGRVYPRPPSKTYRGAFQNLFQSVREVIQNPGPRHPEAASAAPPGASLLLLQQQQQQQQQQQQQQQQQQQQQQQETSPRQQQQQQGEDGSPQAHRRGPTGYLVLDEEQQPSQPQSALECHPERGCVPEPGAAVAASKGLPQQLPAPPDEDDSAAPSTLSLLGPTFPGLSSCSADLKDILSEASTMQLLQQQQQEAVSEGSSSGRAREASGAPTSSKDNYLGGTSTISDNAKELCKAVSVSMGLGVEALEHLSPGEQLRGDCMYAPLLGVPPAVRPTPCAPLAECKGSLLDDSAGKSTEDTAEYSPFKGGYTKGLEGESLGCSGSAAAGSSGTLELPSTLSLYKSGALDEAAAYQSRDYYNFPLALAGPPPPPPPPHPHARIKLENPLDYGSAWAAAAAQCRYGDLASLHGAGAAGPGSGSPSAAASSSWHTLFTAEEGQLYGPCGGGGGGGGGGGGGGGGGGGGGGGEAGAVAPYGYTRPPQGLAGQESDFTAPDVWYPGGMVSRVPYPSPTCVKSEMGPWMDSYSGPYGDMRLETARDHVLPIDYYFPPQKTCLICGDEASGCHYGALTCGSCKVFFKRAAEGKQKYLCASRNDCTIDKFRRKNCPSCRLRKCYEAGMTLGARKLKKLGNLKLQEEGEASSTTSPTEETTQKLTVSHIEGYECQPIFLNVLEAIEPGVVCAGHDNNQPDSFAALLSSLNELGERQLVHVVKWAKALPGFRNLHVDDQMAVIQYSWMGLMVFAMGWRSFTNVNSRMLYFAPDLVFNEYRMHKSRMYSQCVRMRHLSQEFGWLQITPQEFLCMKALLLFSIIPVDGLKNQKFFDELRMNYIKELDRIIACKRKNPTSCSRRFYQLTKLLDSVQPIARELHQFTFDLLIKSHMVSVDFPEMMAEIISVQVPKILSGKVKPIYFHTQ

Test system in the first experiment: not listed separately
The experiment is described as follows: qHTS assay to identify small molecule antagonists of the androgen receptor (AR) signaling pathway - cell viability counter screen (AID 743033; also: nearly all actives have a fitted effect of over 45% in size). The note with it: AR-bla HEK293 viability, CellTiter-Glo luminescence, 16 h; series mostly up to 58.5 µM. On the technique in general: qHTS replaces the single test concentration by a dilution series.
With `CCN(CC)c1ccc(N=Nc2ccc(S(=O)(=O)N(C)C)cc2)c(S(=O)(=O)NCC[n+]2ccccc2)c1`, the Potency entry is “inactive”.

In the case of `CC(NNC(=O)c1ccccc1)c1ccccc1` (configuration not stated), the Potency entry was “inactive”.

As to `COc1ccc2c(=O)c(C)c(-c3ccccc3)oc2c1CN(C)C`, the Potency entry was “inactive”.

Take `CC1(C)[C@@H]2CC[C@@]1(C)[C@H](OC(=O)CSC#N)C2`: the Potency result was “inactive”.

In the case of `Cc1cccc(C)c1N(CCCc1cccnc1)C(=O)C(C)N` (configuration not stated), the Potency result is “inactive”.

Turning to `Cn1c(=O)c2c(ncn2CCOC(=O)C(C)(C)Oc2ccc(Cl)cc2)n(C)c1=O`, the Potency entry was “inactive”.

For `[O]=[Bi][O]C(=O)[O][Bi]=[O]`, the Potency result is “inactive”.

Consider `O=S(=O)(O)c1cc(O)c2c(N=Nc3ccc(Nc4ccccc4)c4c(S(=O)(=O)O)cccc34)cc(S(=O)(=O)O)cc2c1`, for which the Potency result is “inactive”.

As to `Cc1cc(Nc2ccccc2C(=O)O)ccc1Cl`, the Potency result was “inactive”.

As for `CN1C(=O)CN2CCc3ccccc3C2c2cc(Cl)ccc21` (configuration not stated), the Potency entry is “inactive”.

On to `CC1(C)C(\C=C/C=C\C=C/C=C2/N(CCCCS(=O)(=O)O)c3ccc4ccccc4c3C2(C)C)=[N+](CCCCS(=O)(=O)[O-])c2ccc3ccccc3c21`, for which the Potency result is “inactive”.

The target of the next experiment is Androgen receptor (Homo sapiens) (UniProt P10275). As to the kind of experiment: qHTS assay to identify small molecule antagonists of the androgen receptor (AR) signaling pathway (AID 743035; active = well fitted inhibition curve with a large enough effect in the signal ratio in the repeat runs, not every such curve was filed as active; the % refers to the signal ratio; also: potency is read from the fitted curve at half-maximal effect). The settings on record: HEK293 AR-UAS-bla, R1881-stimulated, beta-lactamase FRET, 16 h; series mostly up to 58.5 µM. Put shortly:
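Antagonist mode: AR-bla HEK293 cells co-treated with test compounds and agonist R1881 for 16 h at 37C, 5% CO2. Beta-lactamase activity read as FRET fluorescence after 2 h room-temperature substrate loading.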
Turning to `CCC(=O)OCC(=O)[C@@]1(OC(=O)CC)[C@H](C)C[C@H]2[C@H]3[C@H]([C@@H](O)C[C@@]21C)[C@@]1(C)C=CC(=O)C=C1C[C@H]3Cl`, the Potency entry was “inactive”.

For the compound `CCOC(=O)O[C@]1(C(=O)COC(=O)CC)CC[C@H]2[C@@H]3CCC4=CC(=O)C=C[C@]4(C)[C@H]3[C@@H](O)C[C@@]21C`, the Potency was 2040 nM (active).

Take `O=S(=O)(O)c1cc(O)c2c(N=Nc3ccc(Nc4ccccc4)c4c(S(=O)(=O)O)cccc34)cc(S(=O)(=O)O)cc2c1`: the Potency entry is “inactive”.

Turning to `CCC(=O)NCCC1CCc2ccc3c(c21)CCO3` (configuration not stated), the Potency result was “inactive”.

For the next experiment the target is unchanged. The experiment is described as follows: qHTS assay to identify small molecule agonists of the androgen receptor (AR) signaling pathway using the MDA cell line (AID 743040; also: nearly all actives have a fitted effect of over 20% in size; also: potency is read from the fitted curve at half-maximal effect). The settings on record: MDA-kb2 AR-luc cells, MMTV luciferase, 16 h; series mostly up to 70.3 µM. Put shortly:
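Stable MMTV-luciferase reporter in MDA-kb2 cells; note the promoter carries GR as well as AR response elements. 16 h compound treatment, 37C, 0% CO2; ONE-Glo luminescence endpoint.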
For `CC(C)(C)NC(=O)[C@H]1CC[C@H]2[C@@H]3CC=C4C=C(C(=O)O)CC[C@]4(C)[C@H]3CC[C@]12C`, the Potency entry is “inactive”.

For the compound `CCC(=O)OCC(=O)[C@@]1(OC(=O)CC)[C@H](C)C[C@H]2[C@H]3[C@H]([C@@H](O)C[C@@]21C)[C@@]1(C)C=CC(=O)C=C1C[C@H]3Cl`, the Potency was 40.3 nM (active).

Regarding `CCN(CC)c1ccc(N=Nc2ccc(S(=O)(=O)N(C)C)cc2)c(S(=O)(=O)NCC[n+]2ccccc2)c1`, the Potency entry was “inactive”.

Take `CC(NNC(=O)c1ccccc1)c1ccccc1` (configuration not stated): the Potency result was “inactive”.

As for `CCOC(=O)O[C@]1(C(=O)COC(=O)CC)CC[C@H]2[C@@H]3CCC4=CC(=O)C=C[C@]4(C)[C@H]3[C@@H](O)C[C@@]21C`, the Potency was 50.7 nM (active).

For the compound `COc1ccc2c(=O)c(C)c(-c3ccccc3)oc2c1CN(C)C`, the Potency entry is “inactive”.

For `Cc1cccc(C)c1N(CCCc1cccnc1)C(=O)C(C)N` (configuration not stated), the Potency entry is “inactive”.

In the case of `O=S(=O)(O)c1cc(O)c2c(N=Nc3ccc(Nc4ccccc4)c4c(S(=O)(=O)O)cccc34)cc(S(=O)(=O)O)cc2c1`, the Potency entry is “inactive”.

As to `Cc1cc(Nc2ccccc2C(=O)O)ccc1Cl`, the Potency result was “inactive”.

`CC1(C)C(\C=C/C=C\C=C/C=C2/N(CCCCS(=O)(=O)O)c3ccc4ccccc4c3C2(C)C)=[N+](CCCCS(=O)(=O)[O-])c2ccc3ccccc3c21`: the Potency result is “inactive”.

As for `CCC(=O)NCCC1CCc2ccc3c(c21)CCO3` (configuration not stated), the Potency entry is “inactive”.

Test system in the next experiment: not listed separately
The experiment is described as follows: qHTS assay to identify small molecule antagonists of the androgen receptor (AR) signaling pathway using the MDA cell line - cell viability counter screen (AID 743041; also: nearly all actives have a fitted effect of over 45% in size; also: potency is read from the fitted curve at half-maximal effect). The note with it: MDA-kb2 viability, CellTiter-Fluor, 16 h, cells co-treated with R1881 androgen agonist; series mostly up to 70.3 µM. Summed up:
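Using the breast carcinoma line MDA-kb2 AR-luc, test chemicals were co-incubated with R1881 for 16 h; CellTiter-Fluor reagent, added at 15.5 h, provided a fluorescence measure of live cells.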
With `C=C1c2c(Cl)ccc(O)c2C(O)=C2C(=O)[C@]3(O)C(O)=C(C(N)=O)C(=O)[C@@H](N(C)C)[C@@H]3[C@@H](O)[C@H]12`, the Potency entry was “inactive”.

On to `CCCCCC(O)/C=C/C=O` (configuration not stated), for which the Potency result was “inactive”.

With `CCC(c1ccccc1)c1noc(CCN(CC)CC)n1` (configuration not stated), the Potency result was “inactive”.

Take `CN1CCc2c(c3ccccc3n2Cc2ccccc2)C1`: the Potency entry is “inactive”.

In the case of `CC(=O)OCC(=O)[C@@]12OC3(CCCC3)O[C@@H]1C[C@H]1[C@@H]3CCC4=CC(=O)C=C[C@]4(C)[C@@]3(F)[C@@H](O)C[C@@]12C`, the Potency entry is “inactive”.

For `CCCCCCCCCCCCCCCCCCOP(=O)([O-])OC1CC[N+](C)(C)CC1`, the Potency result was “inactive”.

With `CC[C@H](C)CCCCC(=O)N[C@@H](CCN)C(=O)N[C@H](C(=O)N[C@@H](CCN)C(=O)N[C@H]1CCNC(=O)[C@@H]([C@H](C)O)NC(=O)[C@H](CCN)NC(=O)[C@H](CCN)NC(=O)[C@H](CC(C)C)NC(=O)[C@@H](CC(C)C)NC(=O)[C@H](CCN)NC1=O)[C@@H](C)O` (X2-[Dab]T[Dab][Dab][Dab][dL]L[Dab][Dab][dT]; lactam 4-C), the Potency result is “inactive”.

As to `CC(C)CN(C[C@@H](O)[C@H](Cc1ccccc1)NC(=O)O[C@H]1CO[C@H]2OCC[C@H]21)S(=O)(=O)c1ccc(N)cc1`, the Potency entry was “inactive”.

Consider `CCOC(=O)[C@H](CS)NCCN[C@@H](CS)C(=O)OCC`, for which the Potency result was “inactive”.

Regarding `CC#CCC(C)[C@H](O)/C=C/[C@@H]1[C@H]2C/C(=C/CCCC(=O)O)C[C@H]2C[C@H]1O` (some centres not stated), the Potency entry is “inactive”.

For the compound `CC(C)(C)NC(=O)[C@H]1CC[C@H]2[C@@H]3CC=C4C=C(C(=O)O)CC[C@]4(C)[C@H]3CC[C@]12C`, the Potency result was “inactive”.

With `COc1ccc(C(=O)Nc2ccccc2CCC2CCCCN2C)cc1` (configuration not stated), the Potency entry is “inactive”.

Consider `CS(=O)(=O)c1ccc(C2=C(c3ccccc3)C(=O)OC2)cc1`, for which the Potency entry is “inactive”.

As for `CC(C)(C)NCC(O)CSc1nc(-c2ccc(C(N)=O)s2)cs1` (configuration not stated), the Potency entry is “inactive”.

As to `C#C[C@]1(O)CC[C@H]2[C@@H]3CCC4=C(CCC(=O)C4)[C@H]3CC[C@@]21C`, the Potency entry is “inactive”.

For the compound `CCCCCCCCCCCCCCCCCC[N+](C)(C)CCC[Si](OC)(OC)OC`, the Potency entry was “inactive”.

As to `CCCCC(C)(O)C/C=C/[C@H]1[C@H](O)CC(=O)[C@@H]1CCCCCCC(=O)OC` (some centres not stated), the Potency result was “inactive”.

Turning to `CCC(=O)OCC(=O)[C@@]1(OC(=O)CC)[C@H](C)C[C@H]2[C@H]3[C@H]([C@@H](O)C[C@@]21C)[C@@]1(C)C=CC(=O)C=C1C[C@H]3Cl`, the Potency result was “inactive”.

`C[N+]1(C)[C@@H]2CC(OC(=O)C(O)(c3cccs3)c3cccs3)C[C@H]1[C@@H]1O[C@@H]12` (some centres not stated): the Potency entry is “inactive”.

As for `CC(C)NCC(O)COc1ccccc1-n1cccc1` (configuration not stated), the Potency entry was “inactive”.

Turning to `CCN(CC)c1ccc(N=Nc2ccc(S(=O)(=O)N(C)C)cc2)c(S(=O)(=O)NCC[n+]2ccccc2)c1`, the Potency entry is “inactive”.

Turning to `O=C1CCC(=O)N1CO`, the Potency entry is “inactive”.

As for `CC(NNC(=O)c1ccccc1)c1ccccc1` (configuration not stated), the Potency entry is “inactive”.

For `CCCCC[C@H](O)/C=C/[C@H]1[C@H](O)CC(=O)[C@@H]1CCCCCCC(=O)O`, the Potency result is “inactive”.

For `CCOC(=O)O[C@]1(C(=O)COC(=O)CC)CC[C@H]2[C@@H]3CCC4=CC(=O)C=C[C@]4(C)[C@H]3[C@@H](O)C[C@@]21C`, the Potency result is “inactive”.

Consider `CC1(C)[C@@H]2CC[C@@]1(C)[C@H](OC(=O)CSC#N)C2`, for which the Potency result is “inactive”.

Take `CC(=O)[C@]1(O)Cc2c(O)c3c(c(O)c2[C@@H](O[C@H]2C[C@H](N)[C@H](O)[C@H](C)O2)C1)C(=O)c1c(O)cccc1C3=O`: the Potency is 11900 nM (active).

Consider `Cc1cccc(C)c1N(CCCc1cccnc1)C(=O)C(C)N` (configuration not stated), for which the Potency result is “inactive”.

In the case of `Cc1nc(NS(=O)(=O)c2ccc(N)cc2)nc(C)c1Br`, the Potency entry is “inactive”.

In the case of `Cn1c(=O)c2c(ncn2CCOC(=O)C(C)(C)Oc2ccc(Cl)cc2)n(C)c1=O`, the Potency result was “inactive”.

Regarding `[O]=[Bi][O]C(=O)[O][Bi]=[O]`, the Potency entry is “inactive”.

As to `C#CCOc1ccc2c(C)cc(=O)oc2c1`, the Potency result was “inactive”.

With `Cc1cc(Nc2ccccc2C(=O)O)ccc1Cl`, the Potency result was “inactive”.

On to `CN1C(=O)CN2CCc3ccccc3C2c2cc(Cl)ccc21` (configuration not stated), for which the Potency entry is “inactive”.

On to `CN1CCN2c3ncccc3Cc3ccccc3C2C1` (configuration not stated), for which the Potency result is “inactive”.

Take `CCC(=O)NCCC1CCc2ccc3c(c21)CCO3` (configuration not stated): the Potency entry was “inactive”.
